# 12-LOX inh – Primary qHTS assay for inhibitors of human arachidonate 12S-lipoxygenase (ALOX12): Round 2. Potency, µM (series often up to 108 µM), inactives show at the top dose activity change, negative = inhibition, most hits filed as inhibitors. 1.1% of 580,000 active. purified 12hLO, xylenol orange hydroperoxide absorbance; also: % is scaled to controls: 0 for no effect and ±100 for the full control effect
#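 Purified human 12hLO at 150 nM in 25 mM Hepes, 0.01% Triton X-100, pH 7.0, preincubated 15 min at room temperature with compound. Reaction started with 40 uM arachidonic acid, 30 min at room temperature. Hydroperoxide measured by Fe-xylenol orange, 573/405 nm absorbance ratio.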
# G9a inh – qHTS Assay for Inhibitors of Histone Lysine Methyltransferase G9a; Histone-lysine N-methyltransferase EHMT2 (Homo sapiens), Q96KQ7; G9a H3K9 monomethylation, AlphaScreen, 2 h; Potency, µM (series often up to 102 µM), for inactives: top-dose activity, negative = inhibition, most hits filed as inhibitors; 8.8% of 350,000 active; AID 504332, 2011; also: % is scaled to controls: 0 for no effect and ±100 for the full control effect; nearly all actives have a fitted effect of over 75% in size
#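 AlphaScreen read-out: biotin-H3K9 peptide (500 nM) methylation by 20 nM enzyme with 20 uM SAM, 2 h at room temperature after 15 min compound preincubation; anti-monomethyl H3K9 antibody plus donor/acceptor beads, 10 min dark.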
# HP1b chromo inh – HTS for Inhibitors of HP1-beta Chromodomain Interactions with Methylated Histone Tails | AlphaScreen HP1-beta / biotin-H3K9me3 peptide binding | AID 540317, 2011 | 0.56% of 390,000 active | Potency, µM (titrated, usually from 114 µM), without a hit: at the top dose activity change, negative = inhibition, hits mostly inhibitors | Chromobox protein homolog 1 (Homo sapiens), P83916; also: nearly all actives have a fitted effect of over 70% in size
#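 HP1-beta protein (50 nM final) preincubated 30 min at room temperature with biotinylated H3(1-18)K9me3 peptide (50 nM) in PBS pH 7.4, 0.01% Tween-20, then compound added for 30 min. AlphaScreen streptavidin donor/nickel chelate acceptor beads (10 ug/mL final), 30 min dark, luminescence read.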
# PLK1 PBD block – qHTS for Inhibitors of PLK1-PDB (polo-like kinase 1 - polo-box domain): Primary Screen | Serine/threonine-protein kinase PLK1 (Homo sapiens), P53350 | Plk1 PBD binding of FITC phosphopeptide, fluorescence polarization | Potency, µM, for the others: max response, negative = inhibition, usual class: inhibitors | 2.8% of 360,000 active | AID 720504, 2013; also: series mostly up to about 57 µM; % is scaled to controls: 0 for no effect and ±100 for the full control effect; nearly all actives have a fitted effect of over 65% in size
# JMJD2A Tudor – qHTS Assay for Inhibitors of JMJD2A-Tudor Domain. Lysine-specific demethylase 4A (Homo sapiens), O75164. AlphaScreen JMJD2A-Tudor / H3K4me3 peptide binding. Potency, µM (series often up to 114 µM), for inactives: top-dose activity change, negative = inhibition, hits mostly inhibitors. 4.4% of 390,000 active. AID 504339, 2011; also: % is scaled to controls: 0 for no effect and ±100 for the full control effect; nearly all actives have a fitted effect of over 50% in size
# BAZ2B inh – qHTS Assay for Inhibitors of BAZ2B. 4.4% of 360,000 active. Bromodomain adjacent to zinc finger domain protein 2B (Homo sapiens), Q9UIF8. AlphaScreen BAZ2B-H3K14Ac peptide displacement. Potency, µM (doses to about 114 µM), for the others: at the highest dose activity change, negative = inhibition, usual class: inhibitors; also: % is scaled to controls: 0 for no effect and ±100 for the full control effect; nearly all actives have a fitted effect of over 60% in size
#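 Compounds, titrated to a top concentration of 110 uM, were incubated 30 min at room temperature with preformed BAZ2B/acetyl-K14 H3 peptide complex (50 nM each). Proximity signal was measured by AlphaScreen after 20 min with beads.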
# Numbers without * were called inactive; i = inactive; ? = inconclusive; nt = no result shown; [ ] = dose if it differs, or a comment. This is a sample that favours compounds with a hit; in the whole collection about 9% have one here. Calls follow the shape of the dose curve; as a rule, active = well fitted curve in the direction sought with a large enough effect; inconclusive = small, poorly fitted or top-dose-only effect, or another doubt; inactive = no such curve, though single readings can be large; an effect the other way counts as inactive or inconclusive. Potency is read from the fitted curve at half-maximal effect.
SMILES,12-LOX inh,G9a inh,HP1b chromo inh,PLK1 PBD block,JMJD2A Tudor,BAZ2B inh
O=C(c1ccc(CS(=O)c2ccc(Br)cc2)o1)N1CCN(C2CCCCC2)CC1 (configuration not stated),-13%,nt,nt,-7%,nt,nt
CN=C(c1ccc(C)cc1)n1c(=S)nc(-c2ccc(C)cc2)n(C)c1=S,-12%,40µM*,?,-9%,7%[11.4 µM],-22%
COCCN(C(=O)CN1CCc2ccccc21)c1c(N)n(Cc2ccccc2)c(=O)[nH]c1=O,?,?,46%,2%,-9%,-1%
COc1cc(/C=N/n2c(-c3cc(C)[nH]n3)n[nH]c2=S)cc(OC)c1O,?,5µM*,?,-8%,3.5µM*,?
O=C(c1ccco1)N(Cc1ccccc1)Cc1ccccn1,-21%,79µM*,54%,9%,3%,?
CCCNC(=O)C(NS(=O)(=O)c1ccc2c(c1)c(=O)n(C)c(=O)n2C)c1ccccc1 (configuration not stated),4%,40µM*,37%,-23%,-13%,-2%
Cc1ccc(Nc2cc(C)c(O)c(C)c2)cc1,0%,25µM*,50µM*,27µM*,40µM*,7.1µM*
CCOC(=O)c1cc(C)sc1N1C(=O)C2C3C=CC(C3)C2C1=O (configuration not stated),?,-3%[59 µM],7%,-2%,-16%,-1%
Cc1ccc(S(=O)(=O)N2[C@@H]3CC[C@H]2CC(NC(=O)c2ccncc2)C3)c(C)c1 (some centres not stated),18µM*,nt,nt,nt,nt,nt
COc1ccc(-c2nc3ccc(N4CCN(C)CC4)cc3c(=O)[nH]2)cc1,6%,-31%,39%,-1%,-8%[11.4 µM],-21%
O=C1NC(NS(=O)(=O)c2ccc(Cl)cc2)(C(F)(F)F)C(=O)N1CCc1ccccc1 (configuration not stated),-23%,60%[12.7 µM],6%,?,-9%[11.4 µM],20%
c1ccc(CNc2ncnc3ccccc23)cc1,-11%,8%[59 µM],42%,-1%,-4%,-10%
CC1(C)Cc2c(C#N)c(OCC(=O)c3ccccc3)nc(-c3ccoc3)c2CO1,-3%,?,?,27µM*,-20%[57.1 µM],3%
COc1cccc(C(=O)Nc2ccc3oc(-c4cccc5c(Br)cccc45)nc3c2)c1,-9%,15%[59 µM],56%,nt,0%,8%
COc1ccc(S(=O)(=O)NCCc2sc(C)nc2C)cc1F,-12%,-33%[59 µM],30%[57 µM],nt,-2%,1%
O=S(=O)(Nc1cccnc1)c1cccc(Cl)c1,1%,-51%[59 µM],32%,1%,-12%,-2%
O=C(NC1CC1)c1ccccc1OC1CN(Cc2cccc(C(F)(F)F)c2)C1,17%,nt,nt,nt,nt,nt
CCC(C)(C)c1nnc(NC(=O)C2CC(=O)N(CCc3ccc(F)cc3)C2)s1 (configuration not stated),-71%,45µM*,-9%,?,-9%,2%
CCc1ccccc1NC(=O)C1CCN(S(=O)(=O)c2ccc(N3CCCC3=O)cc2)CC1,-6%,nt,nt,1%,nt,nt
CCOc1cccc(/C=N/NC(=O)C2CCCC2)c1O,i,60%,56%,2%,-8%,-11%
CCSC1=N/C(=C\c2ccc(-c3ccccc3[N+](=O)[O-])o2)C(=O)S1,?,46%[0.501 µM],10µM*,-18%,?,7.9µM*
O=C(COC(=O)c1ccc(S(=O)(=O)NCc2ccco2)cc1)Nc1ccccc1OC(F)F,-6%,50µM*,4%,-1%,-19%,47%
O=C(O)CCC1CCN(S(=O)(=O)c2ccccc2)CC1,12%,nt,nt,nt,nt,nt
Cc1cccc(NC(=S)NCc2ccco2)n1,?,2µM*,27%,-4%,6%,-2%
CC1CCCN(C(=S)SCC(=O)c2cc(Br)cc(Br)c2O)C1 (configuration not stated),6.3µM*,?,-5%,-10%,-27%,?

# Bioassay records (PubChem BioAssay)
